DNA Pol III inh – qHTS Assay for Inhibitors of DNA Polymerase III Holoenzyme System; reconstituted DNA polymerase III holoenzyme replication, biochemical; Potency, µM (highest dose often 57.1 µM), for the others: top-dose activity change, negative = inhibition; 71,000 compounds, 0.25% hits; AID 603, 2007; further: potency means the concentration at half of the fitted maximal effect; on the % scale 0 is the no-effect control and ±100 the full control effect
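Reconstituted *E. coli* holoenzyme (0.35 nM Pol III, 1 nM beta, 154 nM SSB, 2 nM primase) was preincubated with compound for 15 min at RT. Synthesis on 1.4 nM ssM13Gori ran 35 min, then was stopped with PicoGreen/EDTA and read as dsDNA fluorescence.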
BRCT inh green – qHTS Assay for Inhibitors of BRCT-Phosphoprotein Interaction (Green Fluorophore); BRCA1 BRCT-phosphopeptide binding, green fluorescence polarization; Potency, µM (top dose mostly 76.9 µM), for inactives: at the top dose activity change, negative = inhibition, most hits filed as inhibitors; 75,000 compounds, 0.05% hits; AID 875, 2007;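 further: potency means the concentration at half of the fitted maximal effect; plate controls were peptide without protein for full effect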
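Fluorescence polarization: His-tagged BRCT (~35 kDa BRCA1 C-terminus, 250 nM) bound to 100 nM fluorescein-labeled phosphorylated 10-aa BACH1 peptide, pH 7.3 phosphate buffer with DTT and Tween 20. Compounds incubated 12 min at room temperature; inhibition read as lowered polarization.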
YjeE inh – qHTS Assay for Inhibitors of YjeE; purified YjeE enzyme, qHTS inhibition assay; 71,000 compounds, 0.05% hits; Potency, µM; AID 605, 2007
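Fluorescence polarization of a BODIPY Texas Red–ADP probe (2 uM) bound to purified YjeE (10 uM) was read after 15 min room-temperature incubation with compounds. Loss of polarization marks inhibitors; ADP serves as titrated control.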
ALOX15 inhib – qHTS Assay for Inhibitors of 15-hLO (15-human lipoxygenase). Potency, µM (series often up to 57.1 µM), without a hit: at the top dose activity change, negative = inhibition, most hits filed as inhibitors. purified 15hLO-1, xylenol orange hydroperoxide absorbance. Polyunsaturated fatty acid lipoxygenase ALOX15 (Homo sapiens), P16050. AID 887, 2007. 74,000 compounds, 1.4% hits; further: potency means the concentration at half of the fitted maximal effect; on the % scale 0 is the no-effect control and ±100 the full control effect; nearly all actives have a fitted effect of over 55% in size
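Compounds were preincubated 15 min at room temperature with 40 nM purified human enzyme (25 mM Hepes pH 7.5, 0.01% Triton X-100); 50 uM arachidonic acid reacted 6 min. Fe-xylenol orange detection, 30 min, absorbance ratio 573/405 nm.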
Tau fil binding – qHTS Assay for Tau Filament Binding; recombinant tau filaments, thioflavin S fluorescence, 15 h; filaments grown with octadecylsulfate alongside compound; Potency, µM (titrated, usually from 57.1 µM), inactives show top-dose activity change, negative = inhibition; 71,000 compounds, 2% hits; AID 596, 2007;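 further: potency means the concentration at half of the fitted maximal effect; on the % scale 0 is the no-effect control and ±100 the full control effect; actives lower thioflavin S fluorescence by blocking filaments or displacing dye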
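His-tagged recombinant human tau (exons 2, 3, 10; 1 uM final) fibrillized with 30 uM sodium octadecylsulfate, 15 h at 37 C, in pH 7.4 HEPES buffer with 10 uM thioflavine S and 5 mM DTT. Reduced ThS fluorescence (450/510 nm) marks activity.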
BRCT inh red – qHTS Assay for Inhibitors of BRCT-Phosphoprotein Interaction (Red Fluorophore) | 75,000 compounds, 0.03% hits | Potency, µM (top dose mostly 76.9 µM), inactives show top-dose activity change, negative = inhibition, most hits filed as inhibitors | BRCT-phosphopeptide binding, red fluorescence polarization; further: on the % scale 0 is the no-effect control and ±100 the full control effect
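Fluorescence polarization: 100 nM His-tagged BRCA1 BRCT with 100 nM TAMRA-labelled phospho-BACH1 decapeptide, phosphate buffer pH 7.3 with 150 mM NaCl, DTT, 0.01% Tween 20; 12 min RT. Binding inhibition seen as FP decrease.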
The depositor's hits bear a star; i = inactive; ? = inconclusive; . = no result shown; ! = a repeat was not active; [ ] = remark or other dose. Compounds with a hit are over-represented: about 3.3% of the library has one in this group of screens. The call rests on the fitted dose curve; in most records, active means well fitted curve in the direction sought with a large enough effect; inconclusive means small, poorly fitted or top-dose-only effect, or another doubt; inactive means no such curve, though single readings can be large; an effect the other way counts as inactive or inconclusive.

SMILES	DNA Pol III inh	BRCT inh green	YjeE inh	ALOX15 inhib	Tau fil binding	BRCT inh red
O=C(Nc1ccc(Cc2ccncc2)cc1)c1ccc(Br)o1	2%	1%	i	11%	5%	0%
COc1ccc(CCNc2nc(-c3sc(N)nc3C)cs2)cc1OC	-3%	-1%	i	-9%	16µM*	-1%
COc1cccc(O)c1O	.	-4%	.	0.79µM*	.	0%
Cc1ccc2nsnc2c1S(=O)(=O)N1CCCC1	0%	0%	i	2%	1%	-3%
COc1cc(-c2oc3cc(O)ccc3c(=O)c2O)ccc1O	.	-1%	.	13µM*	.	-1%
COc1ccccc1-c1nccc(NCc2cccc(C)c2)n1	-6%	-1%	i	-23%	111%	1%
Cn1c(C(=O)NCCCN2CCCCCC2)cc2c(=O)n(C)c3ccccc3c21	7.9µM*	7%	i	6%	292%	-2%
NC(=O)SCC(=O)Nc1ccc(Cl)c(Cl)c1	4%	-1%	i	?	13%	0%
Cc1ccc(-c2csc3nnc(SCC(=O)N4CCN(Cc5ccccc5)CC4)n23)cc1	-3%	1%	i	-3%	20µM*	0%
CCOc1ccc(C(C)=O)cc1N1C(=O)C2C3C=CC(O3)C2C1=O (stereo unspecified)	-6%	0%	i	-5%	7%	0%
Nc1nc2c(ncn2C2OC(CO)CC2O)c(=O)[nH]1 (stereo unspecified)	.	-1%	.	12%	.	-1%
O=C1c2ccccc2NC(c2ccc(Cl)cc2Cl)N1O (stereo unspecified)	-5%	-2%	i	16µM*	-18%	-1%
COc1ccccc1N1CSC2=C(C#N)C(c3ccc(SC)cc3)CC(=O)N2C1 (stereo unspecified)	-4%	-1%	i	3.2µM*	25µM*	0%
COc1cccc(Nc2ncc3nc(-c4ccccc4)c(=O)n(C)c3n2)c1	-2%	-4%	i	-11%	25%	1%
Cc1ccc(SCN2CCCCC2)cc1 (tested in a mixture with another compound)	-6%[11.4 µM]	-1%[15.4 µM]	i	3%[11.4 µM]	-4%[11.4 µM]	0%[15.4 µM]
CC(=O)c1ccc2c3c(ccc(O)c13)CC2	-3%[11.4 µM]	0%	i	?	4µM*	1%
COc1ccc(CNc2nc(-c3ccc(N(C)C)cc3)nc3ccccc23)c(OC)c1	-1%	3%	i	10µM*	i	-3%
O=C1CC(c2ccc(O)c(O)c2)Oc2cc(O)cc(O)c21 (stereo unspecified)	.	-1%[3.08 µM]	.	10µM*	.	19%
CC(CO)(CO)N=Cc1cc(I)cc(I)c1O	-13%[11.4 µM]	-2%[15.4 µM]	i	1%[11.4 µM]	?	-2%[15.4 µM]
CC(C)CO/N=C1/C[C@@H](O)[C@@H](O)[C@@H]2[C@@H]3C(=O)N(C(C)(C)C)C(=O)[C@H]3CC[C@@H]12	.	-1%[15.4 µM]	.	1%[11.4 µM]	.	-2%[15.4 µM]
CC(C)C[C@@H](CC(=O)N[C@@H](CCC(=O)O)CC(=O)O)NC(=O)[C@@H]1CNCC[C@H]1NC(=O)C[C@@H](NC(=O)C[C@H](CO)NC(=O)[C@@H]1CNCC[C@H]1N)C(C)C	0%	.	i	.	-10%	.
CN(C)c1ccc(-c2nc(N3CCNCC3)c3ccccc3n2)cc1	-10%	-1%	i	-10%	3.2µM*	0%
N#C[C@H](C(=O)O)C(c1c(Cl)cccc1Cl)[C@H](C#N)C(=O)O	-7%[11.4 µM]	-1%[15.4 µM]	i	0%[11.4 µM]	-3%[11.4 µM]	1%[15.4 µM]

Compound activity: PubChem BioAssay, National Center for Advancing Translational Sciences (NCATS)
